# In PubChem BioAssay (NCATS):
# Values joined by “and” are separate entries in the source; they are usually repeats but may differ in a detail not shown here. Equal entries are not always repeated. Results filed as inconclusive are left out. Entries that show only a call come without a potency. Some compounds were tested as several samples or in several runs, with calls that do not always agree. Active and inactive are the calls of the source. Unless noted, calls come from the whole dose curve; as a rule, active = well fitted curve in the direction sought with a large enough effect; inconclusive = small, poorly fitted or top-dose-only effect, or another doubt; inactive = no such curve, though single readings can be large; an effect the other way counts as inactive or inconclusive.
# Key:
# [1] = molecular target: Peroxisome proliferator-activated receptor delta (Homo sapiens) (UniProt Q03181); experiment: qHTS assay for small molecule antagonists of peroxisome proliferator-activated receptor delta signaling (AID 588535; active = well fitted inhibition curve with a large enough effect in the signal ratio, with a control signal flat, not every such curve was filed as active; the % refers to the signal ratio)
# Sequence of Peroxisome proliferator-activated receptor delta (Homo sapiens) (Q03181 whole entry, looked up): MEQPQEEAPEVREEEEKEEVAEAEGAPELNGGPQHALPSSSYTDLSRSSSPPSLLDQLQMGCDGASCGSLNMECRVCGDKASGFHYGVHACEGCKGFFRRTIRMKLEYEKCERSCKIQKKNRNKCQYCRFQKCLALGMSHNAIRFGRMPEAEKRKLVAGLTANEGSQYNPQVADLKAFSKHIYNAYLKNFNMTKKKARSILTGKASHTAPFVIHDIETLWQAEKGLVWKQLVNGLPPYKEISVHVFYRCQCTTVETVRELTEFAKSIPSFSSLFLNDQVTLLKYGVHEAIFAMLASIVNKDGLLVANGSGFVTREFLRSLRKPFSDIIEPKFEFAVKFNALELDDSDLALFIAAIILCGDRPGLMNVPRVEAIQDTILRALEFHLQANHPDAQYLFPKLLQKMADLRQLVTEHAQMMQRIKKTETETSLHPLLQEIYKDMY
# Outline: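 Titrations were run on PPAR-delta-UAS-bla HEK293T cells in charcoal/dextran-stripped serum, incubated 18 h at 37 C. CCF4 fluorescence (460/530 nm) after 2 h RT; Hill equation yields IC50 and maximal response.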
# [2] = molecular target: Peroxisome proliferator-activated receptor gamma (Homo sapiens) (UniProt P37231); experiment: qHTS assay for small molecule agonists of peroxisome proliferator-activated receptor gamma signaling (AID 588536; active = well fitted curve in the direction sought with a large enough effect in the signal ratio, with a control signal flat, not every such curve was filed as active; the % refers to the signal ratio)
# Sequence of Peroxisome proliferator-activated receptor gamma (Homo sapiens) (P37231 whole entry, looked up): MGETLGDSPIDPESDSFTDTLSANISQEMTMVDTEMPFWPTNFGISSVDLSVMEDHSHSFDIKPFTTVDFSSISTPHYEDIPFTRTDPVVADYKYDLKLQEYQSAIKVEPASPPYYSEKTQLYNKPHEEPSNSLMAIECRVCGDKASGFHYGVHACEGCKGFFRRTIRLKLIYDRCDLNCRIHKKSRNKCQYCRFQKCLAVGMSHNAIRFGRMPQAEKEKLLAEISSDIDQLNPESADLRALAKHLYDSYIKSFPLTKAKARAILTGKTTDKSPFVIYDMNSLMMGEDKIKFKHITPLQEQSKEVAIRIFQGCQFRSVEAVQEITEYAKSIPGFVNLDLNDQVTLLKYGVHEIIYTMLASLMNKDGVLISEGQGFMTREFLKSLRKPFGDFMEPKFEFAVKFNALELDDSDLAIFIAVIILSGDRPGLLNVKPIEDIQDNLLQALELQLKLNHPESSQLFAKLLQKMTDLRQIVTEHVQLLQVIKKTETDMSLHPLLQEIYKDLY
# Outline: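 Beta-lactamase reporter read-out: CCF4 fluorescence (ex 405, em 460/530 nm) after 2 h at RT. HEK293 GeneBLAzer cells were treated for 16 h at 37 C. Hill fits gave EC50 and efficacy versus 2 uM rosiglitazone (100%) and DMSO (0%).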
# [3] = qHTS assay for small molecule agonists of retinoid X receptor alpha signaling (AID 588544; calls by dose curve; note: potency is the fitted concentration of half-maximal effect); settings: HEK293T RXRa-UAS-bla, beta-lactamase reporter, 18 h; 530 nm emission
# [4] = molecular target: Retinoic acid receptor RXR-alpha (Homo sapiens) (UniProt P19793); experiment: as above
# Sequence of Retinoic acid receptor RXR-alpha (Homo sapiens) (P19793 whole entry, looked up): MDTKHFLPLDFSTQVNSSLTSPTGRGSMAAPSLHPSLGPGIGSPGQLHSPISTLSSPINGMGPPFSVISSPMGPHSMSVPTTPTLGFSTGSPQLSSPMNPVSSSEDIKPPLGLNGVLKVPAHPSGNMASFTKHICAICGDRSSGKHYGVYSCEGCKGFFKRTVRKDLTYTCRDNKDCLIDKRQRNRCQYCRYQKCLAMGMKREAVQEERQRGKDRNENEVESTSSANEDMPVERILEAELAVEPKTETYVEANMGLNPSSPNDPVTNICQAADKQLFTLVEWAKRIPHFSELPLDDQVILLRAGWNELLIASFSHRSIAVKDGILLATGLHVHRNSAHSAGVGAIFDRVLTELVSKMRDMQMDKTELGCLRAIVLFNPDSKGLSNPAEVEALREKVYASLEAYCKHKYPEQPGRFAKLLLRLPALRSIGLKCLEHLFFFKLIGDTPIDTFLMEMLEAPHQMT
# [5] = molecular target: Thyroid hormone receptor beta (Homo sapiens) (UniProt P10828); experiment: qHTS assay for small molecule agonists of thyroid hormone receptor beta signaling (AID 588545; calls by dose curve)
# Sequence of Thyroid hormone receptor beta (Homo sapiens) (P10828 whole entry, looked up): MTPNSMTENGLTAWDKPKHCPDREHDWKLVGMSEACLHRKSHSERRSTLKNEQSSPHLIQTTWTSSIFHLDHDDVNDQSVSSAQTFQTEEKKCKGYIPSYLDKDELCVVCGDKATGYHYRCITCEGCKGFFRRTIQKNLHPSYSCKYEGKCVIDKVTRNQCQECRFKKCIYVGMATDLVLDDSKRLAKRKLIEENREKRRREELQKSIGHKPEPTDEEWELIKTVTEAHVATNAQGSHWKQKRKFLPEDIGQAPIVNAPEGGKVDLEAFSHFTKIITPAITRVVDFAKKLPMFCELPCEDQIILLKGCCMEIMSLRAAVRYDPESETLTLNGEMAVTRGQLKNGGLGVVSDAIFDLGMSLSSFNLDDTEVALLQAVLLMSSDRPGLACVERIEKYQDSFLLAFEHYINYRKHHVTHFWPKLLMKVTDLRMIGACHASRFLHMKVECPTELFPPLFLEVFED
# Outline: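 Beta-lactamase reporter activity under TR response element control is measured in HEK 293 cells after 18 hrs compound exposure. Signal is ratiometric CCF4 fluorescence, 460/530 nm.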
# [6] = qHTS assay for small molecule antagonists of retinoid X receptor alpha signaling (AID 588546; active = well fitted inhibition curve with a large enough effect in the signal ratio, with a control signal flat, not every such curve was filed as active; the % refers to the signal ratio; note: potency is the fitted concentration of half-maximal effect;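 for max response: cells stimulated with 9-cis-retinoic acid as agonist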); settings: HEK293T RXRa-UAS-bla, beta-lactamase ratio, antagonist mode; measured here: W530 green channel, cytotoxicity proxy
# Outline: (§1)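 Beta-lactamase reporter inhibition, read as CCF4 fluorescence ratio (ex 405, em 460/530 nm) after 2 h at RT. HEK293T UAS-bla cells, 2500/well, were stimulated with 9-cis-RA at 500 or 100 nM final alongside test compound for 18 h at 37 C.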
# [7] = molecular target: Retinoic acid receptor RXR-alpha (Homo sapiens) (UniProt P19793); experiment: as above; settings: HEK293T RXRa-UAS-bla, beta-lactamase ratio, antagonist mode
# Outline: as §1
# [8] = molecular target: Voltage-gated inwardly rectifying potassium channel KCNH2 (Homo sapiens) (UniProt Q12809); experiment: qHTS Assay for Small Molecule Inhibitors of the Human hERG Channel Activity (AID 588834);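 note: lower thallium flux fluorescence means stronger hERG block; nearly all actives have a fitted effect of over 50% in size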; note: potency is the fitted concentration of half-maximal effect
# Sequence of Voltage-gated inwardly rectifying potassium channel KCNH2 (Homo sapiens) (Q12809 whole entry, looked up): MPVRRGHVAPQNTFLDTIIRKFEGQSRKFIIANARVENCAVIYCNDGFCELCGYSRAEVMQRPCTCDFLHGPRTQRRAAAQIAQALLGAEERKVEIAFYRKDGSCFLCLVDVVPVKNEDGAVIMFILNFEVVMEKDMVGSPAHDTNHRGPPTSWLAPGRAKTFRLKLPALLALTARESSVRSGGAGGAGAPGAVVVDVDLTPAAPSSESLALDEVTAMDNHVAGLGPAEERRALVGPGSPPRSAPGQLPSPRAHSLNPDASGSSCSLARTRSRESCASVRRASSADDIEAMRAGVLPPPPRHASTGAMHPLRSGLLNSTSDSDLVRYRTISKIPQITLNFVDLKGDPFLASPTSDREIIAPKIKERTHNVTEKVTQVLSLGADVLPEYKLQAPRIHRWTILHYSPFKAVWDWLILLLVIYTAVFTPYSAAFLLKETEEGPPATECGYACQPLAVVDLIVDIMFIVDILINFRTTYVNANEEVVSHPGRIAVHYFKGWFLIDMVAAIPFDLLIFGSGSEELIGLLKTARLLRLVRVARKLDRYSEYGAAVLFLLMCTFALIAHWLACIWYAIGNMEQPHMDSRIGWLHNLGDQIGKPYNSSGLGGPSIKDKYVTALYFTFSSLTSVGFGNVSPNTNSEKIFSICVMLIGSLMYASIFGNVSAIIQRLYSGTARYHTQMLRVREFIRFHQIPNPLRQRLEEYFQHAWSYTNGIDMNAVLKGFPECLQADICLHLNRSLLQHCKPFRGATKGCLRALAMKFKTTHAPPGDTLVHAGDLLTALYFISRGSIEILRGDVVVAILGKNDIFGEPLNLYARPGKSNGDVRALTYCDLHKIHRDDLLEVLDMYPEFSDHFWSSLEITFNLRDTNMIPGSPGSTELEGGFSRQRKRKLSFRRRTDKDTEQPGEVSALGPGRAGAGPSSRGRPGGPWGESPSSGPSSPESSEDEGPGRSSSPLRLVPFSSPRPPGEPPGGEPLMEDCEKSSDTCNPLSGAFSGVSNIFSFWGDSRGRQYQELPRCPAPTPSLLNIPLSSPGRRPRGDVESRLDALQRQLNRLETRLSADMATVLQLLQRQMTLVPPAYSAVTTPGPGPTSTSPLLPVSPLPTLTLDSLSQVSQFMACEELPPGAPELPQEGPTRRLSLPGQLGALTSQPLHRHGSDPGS
# Outline: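 Cells were infected with hERG-BacMam virus for 4 hrs at room temperature, grown overnight, then seeded at 2000/well. After dye loading and roughly 10 min compound treatment, thallium influx was triggered and fluorescence recorded.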
# [9] = molecular target: Luciferin 4-monooxygenase (Photinus pyralis) (UniProt P08659); experiment: Biochemical firefly luciferase enzyme assay for NPC (AID 624030);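 note: purified P. pyralis luciferase at 10 nM with luciferin and ATP substrate; series mostly up to about 59 µM; nearly all actives have a fitted effect of over 70% in size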
# Sequence of Luciferin 4-monooxygenase (Photinus pyralis) (P08659 whole entry, looked up): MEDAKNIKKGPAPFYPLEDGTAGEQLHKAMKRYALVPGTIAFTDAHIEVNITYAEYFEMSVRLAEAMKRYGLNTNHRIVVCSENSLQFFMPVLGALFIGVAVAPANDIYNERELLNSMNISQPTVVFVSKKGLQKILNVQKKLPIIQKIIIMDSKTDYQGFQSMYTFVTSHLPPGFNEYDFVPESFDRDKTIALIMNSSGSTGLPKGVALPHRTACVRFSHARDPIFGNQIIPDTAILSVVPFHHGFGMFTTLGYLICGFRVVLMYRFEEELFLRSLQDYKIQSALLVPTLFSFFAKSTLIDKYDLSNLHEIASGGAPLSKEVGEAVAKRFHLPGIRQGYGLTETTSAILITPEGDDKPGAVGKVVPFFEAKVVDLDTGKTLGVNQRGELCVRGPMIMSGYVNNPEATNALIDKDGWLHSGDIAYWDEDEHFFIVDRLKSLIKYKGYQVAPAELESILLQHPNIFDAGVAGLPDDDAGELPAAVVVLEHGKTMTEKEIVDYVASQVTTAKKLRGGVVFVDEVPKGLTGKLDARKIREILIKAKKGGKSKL
# Outline: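 Direct inhibition of firefly luciferase enzyme (10 nM final, 50 mM Tris Acetate) assessed by luminescence within 5 minutes. Percent activity scaled between DMSO and PTC124 positive control, with concentration-effect curves classified by fit quality and response.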
# [10] = S16 Schwann cell viability assay (CellTiter-Glo assay) (AID 624031);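 note: cellular ATP luminescence as a viability measure; series mostly up to about 58 µM; nearly all actives have a fitted effect of over 70% in size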
# Outline: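 CellTiter-Glo ATP luminescence counter-screen in untransfected S16 rat Schwann cells, 24h compound exposure at 37 degree Celsius after overnight seeding (500-750 cells/well); response scaled between cell-free wells and DMSO (0% activity), curves classed by r2 and magnitude.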
# [11] = S16 Schwann cell PMP22 intronic element firefly luciferase assay (AID 624032); note: nearly all actives have a fitted effect of over 30% in size; note: potency is the fitted concentration of half-maximal effect
# Outline: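 Luciferase reporter of PMP22 intronic-element expression in stably transfected S16 rat Schwann cells, read by ONE-Glo luminescence after 24 h compound exposure at 37 C. Activity scaled between DMSO (0%) and positive-control PTC124; concentration-effect curves quality-classified.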
# [12] = S16 Schwann cell PMP22 intronic element beta-lactamase assay (AID 624044; calls by dose curve; note: nearly all actives have a fitted effect of over 15% in size)
# Outline: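 Beta-lactamase reporter under a PMP22 intronic regulatory element in stable S16 rat Schwann cells; 24 h compound exposure. 460 nm blue signal normalized between DMSO (0%) and potassium clavulanate, with 535 nm FRET tracking viability; curves classed by r2 and response.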
# [13] = molecular target: Peroxisome proliferator-activated receptor gamma (Homo sapiens) (UniProt P37231); experiment: qHTS assay for small molecule antagonists of peroxisome proliferator-activated receptor gamma signaling (AID 588537; active = well fitted inhibition curve with a large enough effect in the signal ratio, with a control signal flat, not every such curve was filed as active; the % refers to the signal ratio; note: potency is the fitted concentration of half-maximal effect)
# Outline: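 Antagonist-mode β-lactamase reporter screen run as a titration series. HEK293 PPARγ-UAS-bla cells are stimulated with rosiglitazone (50 nM final) for 16 h, then CCF4 is read at 460/530 nm. Data are scaled between DMSO and rosiglitazone and fitted to the Hill equation.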
# [14] = molecular target: Vitamin D3 receptor (Homo sapiens) (UniProt P11473); experiment: qHTS assay for small molecule antagonists of vitamin D receptor signaling (AID 588541; calls by dose curve;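 note: receptor activated by calcitriol during compound treatment; series mostly up to about 77 µM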)
# Sequence of Vitamin D3 receptor (Homo sapiens) (P11473 whole entry, looked up): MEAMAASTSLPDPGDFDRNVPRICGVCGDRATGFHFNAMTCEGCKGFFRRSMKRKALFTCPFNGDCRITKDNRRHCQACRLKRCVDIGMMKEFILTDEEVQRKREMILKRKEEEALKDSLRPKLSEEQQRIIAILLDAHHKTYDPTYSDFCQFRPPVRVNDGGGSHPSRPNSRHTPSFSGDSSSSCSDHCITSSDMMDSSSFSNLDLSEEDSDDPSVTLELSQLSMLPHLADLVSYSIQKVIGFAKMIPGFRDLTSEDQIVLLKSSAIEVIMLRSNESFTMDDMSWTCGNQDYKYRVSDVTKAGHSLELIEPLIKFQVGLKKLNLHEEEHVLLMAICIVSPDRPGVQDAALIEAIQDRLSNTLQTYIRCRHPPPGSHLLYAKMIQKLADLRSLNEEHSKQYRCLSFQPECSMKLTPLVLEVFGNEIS
# Outline: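 Antagonist-mode beta-lactamase reporter assay: HEK293T VDR-UAS-bla cells were exposed to titrated compound alongside 1-alpha,25-dihydroxyvitamin D3 at 3 nM final for 16 h. Values were normalized to the 50 nM agonist control and DMSO basal, with IC50 and efficacy from Hill equation fits.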
# [15] = molecular target: Vitamin D3 receptor (Homo sapiens) (UniProt P11473); experiment: qHTS assay for small molecule agonists of vitamin D receptor signaling (AID 588543; calls by dose curve)
# Outline: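 qHTS in agonist mode: compound titrations stimulate a VDR-driven β-lactamase reporter in HEK293T cells over 16 h at 37 °C. Response normalized to 50 nM 1α,25-dihydroxyvitamin D3 = 100%, DMSO = 0%; Hill fitting gives EC50 and maximal response.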
# [16] = molecular target: Glutaminase kidney isoform, mitochondrial (Homo sapiens) (UniProt O94925); experiment: qHTS for Inhibitors of Glutaminase (GLS): LOPAC Validation (AID 624146);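 note: glutamate product detected by oxidase and peroxidase coupled Amplex red fluorescence gain; series mostly up to about 46 µM; nearly all actives have a fitted effect of over 60% in size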
# Sequence of Glutaminase kidney isoform, mitochondrial (Homo sapiens) (O94925 whole entry, looked up, canonical isoform): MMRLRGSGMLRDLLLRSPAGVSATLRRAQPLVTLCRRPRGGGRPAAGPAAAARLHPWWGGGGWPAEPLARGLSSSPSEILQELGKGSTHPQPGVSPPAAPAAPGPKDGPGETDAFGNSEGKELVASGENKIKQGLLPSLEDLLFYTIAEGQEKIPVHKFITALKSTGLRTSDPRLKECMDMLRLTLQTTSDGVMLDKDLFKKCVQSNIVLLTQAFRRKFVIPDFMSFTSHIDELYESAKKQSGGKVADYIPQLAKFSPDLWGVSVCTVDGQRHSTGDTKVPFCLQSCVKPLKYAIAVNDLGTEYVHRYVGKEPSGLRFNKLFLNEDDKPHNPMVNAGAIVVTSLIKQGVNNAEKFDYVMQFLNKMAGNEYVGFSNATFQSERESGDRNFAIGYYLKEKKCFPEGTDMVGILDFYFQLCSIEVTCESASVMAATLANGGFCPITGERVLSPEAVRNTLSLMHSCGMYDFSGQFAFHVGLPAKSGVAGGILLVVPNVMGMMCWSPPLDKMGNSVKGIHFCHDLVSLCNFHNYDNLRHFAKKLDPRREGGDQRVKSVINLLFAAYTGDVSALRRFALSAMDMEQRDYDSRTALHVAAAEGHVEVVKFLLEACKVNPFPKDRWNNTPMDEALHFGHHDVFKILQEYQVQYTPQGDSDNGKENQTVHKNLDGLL
# Outline: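 Glutamate formation by hKGA was monitored fluorometrically using coupled glutamate oxidase, HRP and Amplex Red. Substrate was added as 1 mM L-glutamine solution; incubation was 30 min at RT after an initial read.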
# [17] = qHTS of Trypanosoma Brucei Inhibitors: LOPAC Validation (AID 624147)
# Outline: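 T. brucei PYK with substrate was exposed to pin-transferred compounds across a concentration series, then started with 130 uM ADP (final). After 45 min at room temperature, Kinase-Glo Plus luminescence was read, normalized and curve-fitted.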
# [18] = molecular target: Glucagon-like peptide 1 receptor (Homo sapiens) (UniProt P43220); experiment: qHTS of GLP-1 Receptor Agonists: LOPAC Validation (AID 624148);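 note: luminescence from a luciferase reporter switched on by cAMP; higher luminescence signal means agonism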
# Outline: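 Agonism scored as increased luciferase luminescence driven by cAMP in HEK293 clones carrying GLP-1R. Cells settled 12 hours, received compound for 4-6 hr at 37 deg C, 5% CO2, and were read after 12 min detection reagent at RT.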
# [19] = qHTS of Nrf2 Activators: LOPAC Validation (AID 624149)
# Outline: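 Luciferase signal from ARE activation, read with Steady-Glo after 30 min at room temperature. Compounds were pin-transferred onto AREc32_Fluc cells (1000/well, OPTI-MEM/5% FBS, seeded overnight) and left 24 hr at 37 deg C.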
smiles,measurement,setting,value
Oc1ccc(Cl)cc1Cc1ccccc1,outcome,[1],inactive
same,outcome,[2],inactive
same,max response,[3],-11.5% and -1.88%
same,Potency,[4],35.5 µM (active) and 39.8 µM (active)
same,outcome,[5],inactive
same,max response,[6],-5.58%
same,max response,[7],-16.2% (inactive)
same,Potency,[8],inactive and 44.7 µM (active)
same,Potency,[9],inactive
same,Potency,[10],inactive
same,Potency,[11],inactive
same,Potency,[12],inactive
CC[N+](CC)(CC)CC,Potency,[8],inactive
same,Potency,[9],inactive
same,Potency,[10],inactive
C=C1C[C@@H]2[C@H](CC[C@]3(C)C(=O)CC[C@@H]23)[C@@]2(C)C=CC(=O)C=C12,Potency,[8],inactive
Cc1ccc2c(c1)C1CN(C)CCC1N2 (stereo not given),Potency,[8],inactive
CCOC(=O)C1(c2ccccc2)CCN(CCC(C#N)(c2ccccc2)c2ccccc2)CC1,Potency,[8],355 nM (active)
same,Potency,[9],inactive
same,Potency,[10],inactive
CCn1cc(C(=O)O)c(=O)c2ccc(C)nc21,outcome,[1],inactive
same,max response,[3],24.5%
same,Potency,[4],inactive
same,Potency,[8],inactive
Oc1cc(Cl)ccc1Oc1ccc(Cl)cc1Cl,outcome,[1],inactive
same,outcome,[2],inactive
same,Potency,[13],inactive
same,outcome,[14],inactive
same,outcome,[15],inactive
same,outcome,[5],inactive
same,max response,[6],-6.33%
same,Potency,[7],44.7 µM (active)
same,Potency,[8],inactive
same,Potency,[9],inactive
same,Potency,[10],inactive
same,Potency,[11],inactive
same,Potency,[12],inactive
N[C@@H]1C[C@H]1c1ccccc1,Potency,[8],inactive
C[C@]12C/C(=C/O)C(=O)C[C@@H]1CC[C@@H]1[C@@H]2CC[C@@]2(C)[C@H]1CC[C@]2(C)O,outcome,[15],inactive
same,outcome,[5],inactive
same,Potency,[8],inactive
same,Potency,[9],inactive
same,Potency,[10],inactive
same,Potency,[12],inactive
CC[N+]1(C)CCCC(OC(=O)C(O)(c2ccccc2)c2ccccc2)C1 (stereo not given),Potency,[8],inactive
same,Potency,[9],inactive
same,Potency,[10],inactive
C[C@H]1O[C@@H](O[C@H]2[C@@H](O)C[C@H](O[C@H]3[C@@H](O)C[C@H](O[C@H]4CC[C@@]5(C)[C@H](CC[C@@H]6[C@@H]5CC[C@]5(C)[C@@H](C7=CC(=O)OC7)CC[C@]65O)C4)O[C@@H]3C)O[C@@H]2C)C[C@H](O)[C@@H]1O,outcome,[5],inactive
O=C1CC[C@@]2(O)[C@H]3Cc4ccc(O)c5c4[C@@]2(CCN3CC2CC2)[C@H]1O5,Potency,[8],inactive
Clc1ccc(CCC(Cn2ccnc2)Sc2c(Cl)cccc2Cl)cc1 (stereo not given),Potency,[8],5010 nM (active)
CC(C)[N+](C)(CCOC(=O)C1c2ccccc2Oc2ccccc21)C(C)C,Potency,[8],inactive
c1ccc2c(c1)Nc1ccccc1S2,outcome,[1],inactive
same,outcome,[2],inactive
same,Potency,[13],inactive and 39.8 µM (active)
same,max response,[3],2.15% and 8.42%
same,Potency,[4],inactive
same,outcome,[5],inactive
same,max response,[6],-11.1% and -4.36%
same,max response,[7],11.2% (inactive) and 0.985% (inactive)
same,Potency,[8],7.08 µM (active) and 12.6 µM (active)
same,Potency,[9],inactive
same,Potency,[10],inactive
same,Potency,[11],inactive
same,Potency,[12],inactive
NCC(O)c1ccc(O)cc1 (stereo not given),outcome,[2],inactive
same,outcome,[14],inactive
same,outcome,[15],inactive
same,max response,[3],14.7%
same,Potency,[4],inactive
same,max response,[6],5.99%
same,max response,[7],1.76% (inactive)
same,Potency,[8],inactive
same,Potency,[9],inactive
same,Potency,[10],inactive
same,Potency,[11],16.1 µM (active)
same,Potency,[16],inactive
same,outcome,[17],inactive
same,outcome,[18],inactive
same,outcome,[19],inactive
CN(C)[C@@H]1C(=O)C(C(N)=O)=C(O)[C@@]2(O)C(=O)C3=C(O)c4c(O)cccc4[C@@](C)(O)[C@H]3C[C@@H]12,Potency,[8],inactive
